Reference: PubChem BioAssay (NCATS)
Records with an inconclusive call do not appear. Unmarked numbers belong to inactive results. Calls follow the shape of the dose curve; as a rule, active = well fitted inhibition curve with a large enough effect; inconclusive = small, poorly fitted or top-dose-only effect; inactive = no such curve, though single readings can be large or run the other way.

molecular target: Rap guanine nucleotide exchange factor 3 (Homo sapiens) (UniProt O95398); test: Counterscreen qHTS for antagonist of cAMP-regulated guanine nucleotide exchange factor 3 (EPAC1) (AID 1645888); settings: Rap1B-BODIPY-GDP nucleotide exchange, fluorescence; series mostly up to 154 µM; activity change, negative = inhibition: at the top concentration;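 also: fluorescence loss as bound BODIPY-GDP is released from Rap1B; % of control where 0% means no effect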
Sequence (O95398 whole entry, looked up): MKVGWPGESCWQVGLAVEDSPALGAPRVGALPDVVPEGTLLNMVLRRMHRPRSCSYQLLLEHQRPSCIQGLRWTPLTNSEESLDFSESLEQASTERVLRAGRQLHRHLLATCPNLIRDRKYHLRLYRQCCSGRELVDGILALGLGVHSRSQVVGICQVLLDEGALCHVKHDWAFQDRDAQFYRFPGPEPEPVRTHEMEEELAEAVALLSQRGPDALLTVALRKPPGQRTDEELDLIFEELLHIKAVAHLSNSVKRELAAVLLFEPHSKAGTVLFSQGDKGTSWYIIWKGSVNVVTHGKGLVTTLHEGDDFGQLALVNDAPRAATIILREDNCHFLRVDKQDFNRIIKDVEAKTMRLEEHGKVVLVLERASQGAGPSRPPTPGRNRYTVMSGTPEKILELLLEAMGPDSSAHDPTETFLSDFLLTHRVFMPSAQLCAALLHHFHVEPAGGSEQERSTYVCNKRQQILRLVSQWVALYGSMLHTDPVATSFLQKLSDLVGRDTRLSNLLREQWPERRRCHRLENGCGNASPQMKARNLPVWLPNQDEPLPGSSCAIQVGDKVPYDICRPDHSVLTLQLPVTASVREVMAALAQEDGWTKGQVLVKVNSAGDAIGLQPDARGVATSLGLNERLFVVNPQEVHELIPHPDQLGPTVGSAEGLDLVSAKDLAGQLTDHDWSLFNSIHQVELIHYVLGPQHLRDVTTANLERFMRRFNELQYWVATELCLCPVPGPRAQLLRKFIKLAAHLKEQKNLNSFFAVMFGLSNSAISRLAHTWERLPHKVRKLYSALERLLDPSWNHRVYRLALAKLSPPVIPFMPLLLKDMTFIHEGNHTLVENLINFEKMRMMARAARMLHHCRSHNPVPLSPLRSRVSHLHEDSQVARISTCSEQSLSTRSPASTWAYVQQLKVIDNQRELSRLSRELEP
In short: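 Rap1B-BODIPY-GDP 250 nM + GDP 50 uM; cpds 7-pt, final 9.74 nM–152 uM (activator mode) or from 7.32 nM upwards (inhibitor mode); RT; FI 480/540 nm at 5 and 30 min, then ± cAMP, reread.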

Structure (SMILES)	activity change, negative = inhibition
CCc1nnc(NC(=O)c2ccc(-c3cccc(C(F)(F)F)c3)o2)s1	7.54% [at 30.8 µM]
CCc1ccc(NC(=O)COC(=O)CCC2CCCC2)cc1	-15.1%
O=S(=O)(N/N=C/c1cccnc1)c1ccc(Cl)c(Cl)c1	-14.7% [at 30.8 µM]
Cc1ccc(NC(=O)Cn2nnc(-c3nc(-c4ccncc4)no3)c2N)c(C)c1	-2.46%
Cn1cc([C@]2(O)C(=O)Nc3c(F)cccc32)c2ccccc21	-20.5%
c1ccc(NN(Cc2cnccn2)c2ccccc2)cc1	14.1%
C=CCOc1ccc(C2N3CC4(CC)CN2CC(CC)(C3)C4=O)cc1 (stereo not given)	-3.19% [at 30.8 µM]
COc1ccc(C2c3ccsc3CCN2C(C)=O)cc1 (stereo not given)	15.9%
O=S(=O)(NCC1(N2CCOCC2)CCCCC1)c1ccc(Cl)cc1C(F)(F)F	-10.4%
COC(=O)c1cc(Br)c(=O)n(CCc2ccc(F)cc2)c1	0.232%
COc1cc(NS(=O)(=O)c2cc3[nH]c(=O)c(=O)[nH]c3cc2C)cc(OC)c1OC	-5.07% [at 30.8 µM]
CSc1ccc(CC2C(=O)Nc3ccccc32)cc1 (stereo not given)	6.22%
COc1c(O)cc2oc(-c3ccc(O)c(O)c3)cc(=O)c2c1O	15.9%
COc1cccc(-n2ccn(CC(=O)NCc3ccc(C)cc3)c(=O)c2=O)c1	41.6%
COc1cccc(-c2nc(SCC(=O)Nc3nc(-c4ccccc4)c(C)s3)[nH]c(=O)c2C#N)c1	-4.96%
Cc1ccccc1N=C(c1ccccc1)C1C(=O)c2ccccc2C1=O	-5.51% [at 30.8 µM]
CCOc1cc(/C=C2\SC(=S)N(NS(=O)(=O)c3ccc(C)cc3)C2=O)ccc1O	-6.19%
NS(=O)(=O)c1ccc(N=Nc2c[nH]c(=O)c(O)c2)cc1	-26.6%
Cc1[nH]n(-c2ncc(-c3ccccc3)s2)c(=O)c1C(c1ccc(Br)cc1)C(C#N)C#N (stereo not given)	-9.33% [at 30.8 µM]
COC(=O)c1cc(Br)c(=O)n(Cc2ccc3c(c2)OCO3)c1	5.45% [at 30.8 µM]

Structure (SMILES)	activity change, negative = inhibition
CCN(CC)c1nc2ccccc2n(Cc2cccc(OC)c2)c1=O	0.181%
Cc1cccn2cc(CCNC(=O)c3ccco3)nc12	-20.8% [at 30.8 µM]
COCCCn1c(=N)c(C(=O)NCc2cccnc2)cc2c(=O)n3cccc(C)c3nc21	-28.8%
O=C(Nc1nc2ccc(Cl)cc2s1)C1CCCO1 (stereo not given)	0.458% [at 30.8 µM]
O=C(COc1ccccc1[N+](=O)[O-])Nc1cccc(C(=O)Nc2ccccc2C(=O)O)c1	6.98%
CC[C@]12c3[nH]c4cc(-c5ccco5)ccc4c3CCN1C(=O)[C@@H](CC(=O)NCCCOC)C[C@@H]2C(=O)N1CCN(C(=O)C2CC2)CC1	-21.4% [at 30.8 µM]
O=C(/C=C/c1ccc(O)c(O)c1)O[C@@H]1C[C@](O)(C(=O)O)C[C@@H](O)[C@H]1O	-13.1% [at 30.8 µM]
Cc1ccc(SCc2nnc(N)s2)cc1	3.94% [at 30.8 µM]
O=C(NCCc1ccccc1)c1ccc2c(=O)[nH]c3c(C(=O)NCC4CCCO4)sc(=S)n3c2c1 (stereo not given)	1.32%
O=C(Nc1ccccc1C(=O)O)c1cccc(S(=O)(=O)Nc2ccc(Br)cc2)c1	-0.0237%
O=C(CSc1nccn1C1CCCC1)Nc1cc(C(F)(F)F)ccc1Cl	19.8%
NC(=O)c1ccsc1NC(=O)CS(=O)(=O)c1ccc(F)cc1	6.44%
O=C(O)c1ccc(/C=N/NC(=O)c2ccc(CN3c4cccc5cccc(c45)S3(=O)=O)cc2)cc1	3.17% [at 30.8 µM]
COc1ccc(NC(=O)CCCSc2nc(-c3ccco3)cc(C(F)(F)F)n2)cc1	4.63%
Cc1ccc(C(=O)/C=C/c2cc(Br)cc(Br)c2O)o1	11.3%
Cc1ccc(/C(O)=C2/C(=O)C(=O)OC2c2ccc(Cl)cc2)cc1 (stereo not given)	-12.7% [at 30.8 µM]
COc1cccc(OC)c1C(=O)NC(=S)NNC(=O)[C@H]1C[C@@H]1c1ccccc1	-7.09%
CC(NC(=O)Nc1ccc(O)cc1)(C(F)(F)F)C(F)(F)F	-9.73% [at 30.8 µM]
O=C(O)CC1Sc2nc3ccccc3n2C1=O (stereo not given)	-7.87% [at 30.8 µM]
CCCc1nc2ccccc2c(=O)n1/N=C/c1ccc(O)c(O)c1	-5.04%
